Test results from article PMC7862700, “An all-to-all approach to the identification of sequence-specific readers for epigenetic DNA modifications on cytosine”.

Experiments:
Assay in all cases: DAPPL (digital affinity profiling via proximity ligation, sequencing); 10 mM Tris-HCl pH 7.5, 50 mM NaCl, 1 mM DTT, 4% glycerol, room temperature, 30 min; GST-TFs on glutathione beads, 16-mer random dsDNA library, 0.1% formaldehyde crosslink after washing; high values mean tight binding
Conditions in all cases: protein: recombinant; tags: N-terminal GST; dsDNA, one strand shown
FLI1 = target: T1, FLI1 (Homo sapiens, UniProt Q01543 1-452)
T1 sequence: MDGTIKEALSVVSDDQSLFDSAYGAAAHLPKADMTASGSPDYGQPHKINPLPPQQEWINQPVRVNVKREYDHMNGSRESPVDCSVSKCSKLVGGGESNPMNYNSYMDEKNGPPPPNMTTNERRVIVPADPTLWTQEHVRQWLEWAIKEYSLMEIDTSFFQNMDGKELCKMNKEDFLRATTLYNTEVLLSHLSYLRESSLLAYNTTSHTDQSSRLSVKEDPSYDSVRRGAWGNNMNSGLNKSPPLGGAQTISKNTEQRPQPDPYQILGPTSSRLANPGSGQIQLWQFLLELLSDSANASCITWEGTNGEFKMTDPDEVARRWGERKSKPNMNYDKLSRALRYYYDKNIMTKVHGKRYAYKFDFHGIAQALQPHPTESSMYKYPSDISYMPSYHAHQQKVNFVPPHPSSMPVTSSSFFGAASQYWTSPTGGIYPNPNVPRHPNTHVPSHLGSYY
Method in brief: (§1)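 The binding signal reported is, for every hexamer, its read frequency for a factor over its read frequency for the tag-only sample. Reads came from pools of yeast-expressed, GST-fused human transcription factors on glutathione beads, barcoded with DNA and mixed with that sample, which were incubated with 200 nmole of a random double-stranded 16-mer DNA library in Tris/NaCl/DTT/glycerol buffer at room temperature for 30 min. After washing, the pools were crosslinked with 0.1% formaldehyde, proximity-ligated with BsaI/T4 ligase for 1 h at 37 °C, PCR-amplified and sequenced on an Illumina NextSeq500.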

ELK1 = target: T2, ELK1 (Homo sapiens, UniProt P19419 1-428)
T2 sequence: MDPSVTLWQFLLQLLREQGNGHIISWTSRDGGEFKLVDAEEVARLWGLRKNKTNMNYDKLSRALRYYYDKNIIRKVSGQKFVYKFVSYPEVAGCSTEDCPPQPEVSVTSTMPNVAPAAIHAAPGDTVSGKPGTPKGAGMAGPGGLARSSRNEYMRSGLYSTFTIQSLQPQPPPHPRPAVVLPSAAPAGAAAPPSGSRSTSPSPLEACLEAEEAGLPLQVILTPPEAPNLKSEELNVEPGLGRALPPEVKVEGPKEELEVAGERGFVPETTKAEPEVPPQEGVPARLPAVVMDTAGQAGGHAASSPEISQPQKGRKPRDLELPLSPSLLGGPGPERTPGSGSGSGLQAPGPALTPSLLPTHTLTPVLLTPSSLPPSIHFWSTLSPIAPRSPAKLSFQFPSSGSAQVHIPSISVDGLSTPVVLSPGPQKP
Method in brief: as §1

GABPA = target: T3, GABPA (Homo sapiens, UniProt Q06546 1-454)
T3 sequence: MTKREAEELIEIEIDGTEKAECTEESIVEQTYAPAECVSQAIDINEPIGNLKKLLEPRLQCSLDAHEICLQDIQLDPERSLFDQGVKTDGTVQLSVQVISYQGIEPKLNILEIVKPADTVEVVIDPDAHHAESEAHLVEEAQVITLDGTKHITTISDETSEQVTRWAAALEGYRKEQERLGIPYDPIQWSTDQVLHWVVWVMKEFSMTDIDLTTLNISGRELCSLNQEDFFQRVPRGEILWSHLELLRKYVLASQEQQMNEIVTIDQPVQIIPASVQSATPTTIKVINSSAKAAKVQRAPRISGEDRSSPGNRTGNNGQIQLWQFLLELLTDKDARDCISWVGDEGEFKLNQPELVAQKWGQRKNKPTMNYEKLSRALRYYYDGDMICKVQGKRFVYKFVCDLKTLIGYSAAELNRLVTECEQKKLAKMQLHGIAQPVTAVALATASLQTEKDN
Method in brief: as §1

ERG = target: T4, ERG (Homo sapiens, UniProt P11308 1-479)
T4 sequence: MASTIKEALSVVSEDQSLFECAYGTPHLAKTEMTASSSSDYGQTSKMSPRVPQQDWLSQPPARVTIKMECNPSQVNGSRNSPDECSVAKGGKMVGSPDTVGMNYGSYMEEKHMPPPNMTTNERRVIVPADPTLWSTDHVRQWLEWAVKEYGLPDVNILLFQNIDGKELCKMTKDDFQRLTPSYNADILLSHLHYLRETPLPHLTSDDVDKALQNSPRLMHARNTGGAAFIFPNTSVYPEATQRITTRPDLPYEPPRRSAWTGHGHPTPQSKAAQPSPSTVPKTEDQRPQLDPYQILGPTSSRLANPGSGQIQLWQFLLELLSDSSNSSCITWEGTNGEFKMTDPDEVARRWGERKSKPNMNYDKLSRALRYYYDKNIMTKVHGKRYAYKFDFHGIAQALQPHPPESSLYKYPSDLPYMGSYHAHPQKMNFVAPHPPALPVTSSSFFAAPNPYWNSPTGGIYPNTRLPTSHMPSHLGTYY
Method in brief: as §1

ELF1 = ELF1 (Homo sapiens, UniProt P32519 1-619)
Method in brief: as §1

EHF = target: T5, EHF (Homo sapiens, UniProt Q9NZC4 1-300)
T5 sequence: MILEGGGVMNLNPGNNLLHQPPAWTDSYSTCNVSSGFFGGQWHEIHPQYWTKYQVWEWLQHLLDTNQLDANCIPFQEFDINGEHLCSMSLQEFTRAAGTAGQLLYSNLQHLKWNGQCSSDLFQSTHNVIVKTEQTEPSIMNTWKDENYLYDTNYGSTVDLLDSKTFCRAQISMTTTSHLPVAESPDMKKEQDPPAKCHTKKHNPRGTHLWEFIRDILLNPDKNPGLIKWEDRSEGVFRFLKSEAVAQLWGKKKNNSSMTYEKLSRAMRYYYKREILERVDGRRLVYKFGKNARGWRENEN
Method in brief: as §1

SPI1 = SPI1 (Homo sapiens, UniProt P17947 1-270)
Method in brief: as §1

SPIB = SPIB (Homo sapiens, UniProt Q01892 1-262)
Method in brief: as §1

ELK3 = target: T6, ELK3 (Homo sapiens, UniProt P41970 1-407)
T6 sequence: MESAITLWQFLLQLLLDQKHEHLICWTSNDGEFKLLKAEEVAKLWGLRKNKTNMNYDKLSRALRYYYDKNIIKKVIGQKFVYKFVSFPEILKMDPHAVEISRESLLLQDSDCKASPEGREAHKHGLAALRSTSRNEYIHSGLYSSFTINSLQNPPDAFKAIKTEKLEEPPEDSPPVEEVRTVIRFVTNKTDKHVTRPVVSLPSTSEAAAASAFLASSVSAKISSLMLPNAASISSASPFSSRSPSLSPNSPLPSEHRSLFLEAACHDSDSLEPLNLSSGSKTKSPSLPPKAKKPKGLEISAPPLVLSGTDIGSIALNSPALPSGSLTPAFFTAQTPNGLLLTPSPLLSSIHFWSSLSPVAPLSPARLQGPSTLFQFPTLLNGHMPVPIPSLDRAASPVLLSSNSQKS
Method in brief: as §1

Sequence of ELF1 (P32519 whole entry): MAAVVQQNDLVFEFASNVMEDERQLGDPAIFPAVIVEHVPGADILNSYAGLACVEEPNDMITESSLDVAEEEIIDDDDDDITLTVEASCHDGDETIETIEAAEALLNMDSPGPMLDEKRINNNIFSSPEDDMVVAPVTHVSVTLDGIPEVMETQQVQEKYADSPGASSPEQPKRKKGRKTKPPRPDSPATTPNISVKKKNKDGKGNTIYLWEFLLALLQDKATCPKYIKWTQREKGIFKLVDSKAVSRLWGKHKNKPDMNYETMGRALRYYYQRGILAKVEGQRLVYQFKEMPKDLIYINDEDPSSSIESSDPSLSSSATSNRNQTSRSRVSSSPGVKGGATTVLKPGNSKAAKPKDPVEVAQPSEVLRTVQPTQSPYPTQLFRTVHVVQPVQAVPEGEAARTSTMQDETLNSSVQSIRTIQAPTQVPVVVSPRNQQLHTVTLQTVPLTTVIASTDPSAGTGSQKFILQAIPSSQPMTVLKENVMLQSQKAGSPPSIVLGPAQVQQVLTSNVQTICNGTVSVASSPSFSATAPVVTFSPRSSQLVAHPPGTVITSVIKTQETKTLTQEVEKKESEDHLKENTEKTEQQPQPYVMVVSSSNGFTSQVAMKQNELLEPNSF
Sequence of SPIB (Q01892 whole entry): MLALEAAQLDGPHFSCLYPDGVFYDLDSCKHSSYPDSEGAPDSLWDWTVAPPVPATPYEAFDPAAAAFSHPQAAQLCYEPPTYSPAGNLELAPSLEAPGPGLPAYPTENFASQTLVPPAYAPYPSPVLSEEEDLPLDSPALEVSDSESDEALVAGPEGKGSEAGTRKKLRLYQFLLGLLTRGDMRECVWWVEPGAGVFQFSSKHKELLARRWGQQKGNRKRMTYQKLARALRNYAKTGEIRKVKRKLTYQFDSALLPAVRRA

Sequence	binding signal (FLI1)	binding signal (ELK1)	binding signal (GABPA)	binding signal (ERG)	binding signal (ELF1)	binding signal (EHF)	binding signal (SPI1)	binding signal (SPIB)	binding signal (ELK3)
AATTTC	1.65 fold enrichment (6-mer frequency, TF over GST control)	1.59 fold enrichment (6-mer frequency, TF over GST control)	1.75 fold enrichment (6-mer frequency, TF over GST control)	1.94 fold enrichment (6-mer frequency, TF over GST control)	1.6 fold enrichment (6-mer frequency, TF over GST control)	1.77 fold enrichment (6-mer frequency, TF over GST control)	1.47 fold enrichment (6-mer frequency, TF over GST control)	1.85 fold enrichment (6-mer frequency, TF over GST control)	1.79 fold enrichment (6-mer frequency, TF over GST control)
TACACT	1.41 fold enrichment (6-mer frequency, TF over GST control)	1.57 fold enrichment (6-mer frequency, TF over GST control)	1.51 fold enrichment (6-mer frequency, TF over GST control)	1.58 fold enrichment (6-mer frequency, TF over GST control)	1.5 fold enrichment (6-mer frequency, TF over GST control)	1.62 fold enrichment (6-mer frequency, TF over GST control)	1.54 fold enrichment (6-mer frequency, TF over GST control)	1.5 fold enrichment (6-mer frequency, TF over GST control)	1.51 fold enrichment (6-mer frequency, TF over GST control)
TTCTAG	1.27 fold enrichment (6-mer frequency, TF over GST control)	1.26 fold enrichment (6-mer frequency, TF over GST control)	1.38 fold enrichment (6-mer frequency, TF over GST control)	1.33 fold enrichment (6-mer frequency, TF over GST control)	1.25 fold enrichment (6-mer frequency, TF over GST control)	1.2 fold enrichment (6-mer frequency, TF over GST control)	1.2 fold enrichment (6-mer frequency, TF over GST control)	1.14 fold enrichment (6-mer frequency, TF over GST control)	1.3 fold enrichment (6-mer frequency, TF over GST control)
TGGTCT	1.56 fold enrichment (6-mer frequency, TF over GST control)	1.69 fold enrichment (6-mer frequency, TF over GST control)	1.47 fold enrichment (6-mer frequency, TF over GST control)	1.49 fold enrichment (6-mer frequency, TF over GST control)	1.49 fold enrichment (6-mer frequency, TF over GST control)	1.66 fold enrichment (6-mer frequency, TF over GST control)	1.58 fold enrichment (6-mer frequency, TF over GST control)	1.76 fold enrichment (6-mer frequency, TF over GST control)	1.65 fold enrichment (6-mer frequency, TF over GST control)
ACCCAT	1.18 fold enrichment (6-mer frequency, TF over GST control)	1.21 fold enrichment (6-mer frequency, TF over GST control)	1.33 fold enrichment (6-mer frequency, TF over GST control)	1.23 fold enrichment (6-mer frequency, TF over GST control)	1.25 fold enrichment (6-mer frequency, TF over GST control)	1.16 fold enrichment (6-mer frequency, TF over GST control)	1.17 fold enrichment (6-mer frequency, TF over GST control)	1.33 fold enrichment (6-mer frequency, TF over GST control)	1.24 fold enrichment (6-mer frequency, TF over GST control)
CACTTA	1.17 fold enrichment (6-mer frequency, TF over GST control)	1.24 fold enrichment (6-mer frequency, TF over GST control)	1.25 fold enrichment (6-mer frequency, TF over GST control)	1.22 fold enrichment (6-mer frequency, TF over GST control)	1.27 fold enrichment (6-mer frequency, TF over GST control)	1.18 fold enrichment (6-mer frequency, TF over GST control)	1.21 fold enrichment (6-mer frequency, TF over GST control)	1.19 fold enrichment (6-mer frequency, TF over GST control)	1.2 fold enrichment (6-mer frequency, TF over GST control)
ATGACA	1.34 fold enrichment (6-mer frequency, TF over GST control)	1.32 fold enrichment (6-mer frequency, TF over GST control)	1.45 fold enrichment (6-mer frequency, TF over GST control)	1.32 fold enrichment (6-mer frequency, TF over GST control)	1.39 fold enrichment (6-mer frequency, TF over GST control)	1.32 fold enrichment (6-mer frequency, TF over GST control)	1.29 fold enrichment (6-mer frequency, TF over GST control)	1.32 fold enrichment (6-mer frequency, TF over GST control)	1.3 fold enrichment (6-mer frequency, TF over GST control)
